From PubChem BioAssay AID485317 (Broad Institute, 2010)
Hit rate of the full screen: of about 290,000 compounds, about 11,000 (3.8%) were called active.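 The calls were made as follows: active = mean replicate inhibition above about 79%, with every replicate also reaching it (limit read from the data); inconclusive = only one of the two criteria met; inactive = mean below limit and not every replicate reaching it.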 The entries come from a sample that favours actives as a whole.

Target: FAD-linked sulfhydryl oxidase ALR (Homo sapiens) (UniProt P55789)
Assay: inhibitors of human ALR sulfhydryl oxidase, primary screen, biochemical, H2O2 detection, HRP-luminol luminescence, single point (AID 485317)
Conditions: purified ALR, DTT oxidation, hits give high values, concentration not given here

Chain of FAD-linked sulfhydryl oxidase ALR (Homo sapiens) (P55789 whole entry, looked up): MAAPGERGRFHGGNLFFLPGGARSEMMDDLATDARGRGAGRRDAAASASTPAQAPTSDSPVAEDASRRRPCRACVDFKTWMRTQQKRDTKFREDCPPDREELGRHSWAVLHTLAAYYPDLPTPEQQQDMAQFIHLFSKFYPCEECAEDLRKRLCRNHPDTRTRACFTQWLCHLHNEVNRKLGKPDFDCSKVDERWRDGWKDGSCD

inhibition, active:
CNS(=O)(=O)c1cnccc1N1CCN(c2cccc(C)c2)CC1 98.6%
CCN1CCN(Cc2nc3c(c(=O)n(C)c(=O)n3C)n2CC(=O)c2ccccc2)CC1 98.2%
O=C1Nc2ccccc2C12Nc1ccccc1S2 (centres undefined) 98.7%
COc1ccc(NCc2nnc(SCc3ccccc3)n2-c2ccc(OC)cc2)cc1 91.9%
CCOc1ccc(-n2c(SCC(=O)Nc3ccc(OC)cc3)nc3sc4c(c3c2=O)CCN(C)C4)cc1 98.6%
Cc1[nH]c2ccccc2c1SCC(=O)Nc1nccs1 97.1%
O=C(CCCOc1ccccc1)NCc1ccco1 86.9%
Cc1csc(=Nc2ccccc2)n1CCO 98.7%
Cc1cccc(N2CCN(c3ccc(NC(=O)/C=C\C(=O)O)cc3)CC2)c1 99%
COC(=O)C(CC(=O)Nc1cc(C)ccc1C)Nc1ccccc1OC (centres undefined) 98.4%
COc1ccc(OC)c(Nc2nc(-c3ccc(O)c(O)c3)cs2)c1 94.7%
Cc1ccc(-n2ncc3c(Nc4cccc(C(=O)O)c4)ncnc32)cc1 94%
COc1ccc2[nH]c(C(=O)N/N=C/c3cc(OC)c(OC)c(OC)c3)cc2c1 90.9%
S=C(NN=C1CCN(Cc2ccccc2)CC1)NC1CCCCC1 94.2%
COc1ccc(N2C(=O)CC(Sc3n[nH]c(-c4ccc(C)cc4)n3)C2=O)cc1 (centres undefined) 98.9%
COc1ccc(-n2c(-c3ccc(OC)c(OC)c3)n[nH]c2=S)cc1 94%
COc1cc(/C=N\Nc2nc(-c3cccs3)c(NC(C)=O)s2)ccc1O 98.9%

inhibition, inactive:
CCN(CC)S(=O)(=O)c1ccc(N2CCCC2)c(NC(=O)c2ccc([N+](=O)[O-])o2)c1 -36.7%
O=Cc1cn(Cc2ccccc2)nc1-c1cccnc1 -2.35%
OC(CN1C2=NCCCN2c2ccccc21)c1ccc(Br)cc1 (centres undefined) 9.53%
Cc1ccc2c(c1)C1CN(C)CCC1N2S(=O)(=O)c1cccc(F)c1 (centres undefined) 22.1%
O=C(NCCC1CCCCN1S(=O)(=O)c1ccc(Cl)cc1)C(=O)NCc1ccco1 (centres undefined) -1.02%
CC(=O)O[C@H]1CC[C@@]2(C)[C@@H](CC[C@@H]3[C@@H]2CC[C@]2(C)[C@@H](C(C)(C)O)C[C@@H]32)C1 -2.24%
O=C(CCCN=C1NS(=O)(=O)c2ccccc21)OCC(=O)c1ccc(F)c(F)c1 -7.91%
O=C(CCCCCNC(=O)c1ccccc1)N/N=C/c1ccccc1 35.5%
Cc1cccc2c(=O)n3c(nc12)CCCCC3 -3.58%
Cc1cc(C)c2c(=O)[nH]c(SCC(=O)Nc3ccc(Br)cc3)nc2n1 -7.51%
CC(=O)Nc1ccc(NC(=O)CCN2C(=O)C3CC=CCC3C2=O)cc1 (centres undefined) -1.74%
O=C(COC(=O)c1ccc(F)c(S(=O)(=O)N2CCOCC2)c1)NCc1ccc2c(c1)OCO2 -8.6%
CC(C)(C)Cc1nnc(NC(=O)c2cc(-c3ccccc3)nc3ccccc23)s1 3.63%
CCCc1cc(-c2n[nH]c(=S)n2CC)c2ccccc2n1 -9.51%
CCCCCCSc1ccc([C@@H]2[C@H]3C(=O)N(CC)C(=O)[C@H]3[C@]3(C(=O)OC)CCCCN23)cc1 3.32%
CCOc1ccc(-n2c(SCC(=O)Nc3cc(C(=O)O)ccc3Cl)nc3ccccc3c2=O)cc1 -3.41%
CC(OC(=O)CCC(=O)c1ccccc1)C(=O)Nc1ccc(F)cc1 (centres undefined) -4.58%
CN(CC(=O)Nc1cccc(F)c1)C(=O)C1CC(=O)N(CCc2ccccc2)C1 (centres undefined) -3.35%
O=S(=O)(c1ccccc1)N(CC(O)CN1CCCCC1)c1ccccc1 (centres undefined) -3.01%
CCN(CC(=O)Nc1ccccc1OC)C(=O)CC1CC2CCC1C2 (centres undefined) 1.64%
C[C@H]1COC(=O)[C@H](CC(=O)OC(C)(C)C)C/C=C\C[C@@H](CC(=O)N[C@H](CO)Cc2ccccc2)C(=O)N1 1.44%
COc1ccc2oc(C(=O)OCC(=O)N(CC(C)C)c3c(N)n(Cc4ccccc4)c(=O)[nH]c3=O)c(C)c2c1 7.4%
CC(=O)Nc1cccc(C(=O)OCC(=O)NCc2cc(C)c(O)c(C)c2)c1 25.7%
CC(=O)Nc1ccc(NC(=O)CSc2ncnc3c2cnn3Cc2ccccc2)cc1 -9.78%
O=C(OCCOCn1cc(Br)c(=O)[nH]c1=O)c1ccccc1 18.4%
CCCC(=O)Nc1ncnc2c1ncn2[C@@H]1O[C@@H]2OP(=O)(O)OC[C@H]2[C@H]1OC(=O)CCC -3.4%
COc1ccc(C(=O)CSc2nnc(COc3ccccc3)n2Cc2ccco2)cc1 13.2%
CC12CCC(=O)N1C(C(=O)NCCN1C(=O)S/C(=C\c3ccccc3F)C1=O)CS2 (centres undefined) -5.02%
Cc1nn(Cc2ccccc2)c(C)c1C(=O)N1CCN(CC(=O)Nc2ccccc2Cl)CC1 -4.78%
CN(CC(=O)NC1CCN(Cc2ccccc2)CC1)S(=O)(=O)c1ccc(Cl)s1 -2.03%
Cc1cccc(NC(=O)c2ccc(S(=O)(=O)N(C)c3ccccc3)cc2)n1 -13.4%
COc1ccc(F)cc1S(=O)(=O)NCC(c1ccc2c(c1)OCO2)N1CCN(C)CC1 (centres undefined) -4.58%
Nc1ccc(-c2nnc(-c3ccccc3)o2)cc1 36.1%
O=C1[C@H]2[C@@H](c3ccc(F)cc3)N3C(=O)N(c4ccc(C(F)(F)F)cc4)C(=O)[C@@]3(Cc3ccccc3)[C@H]2C(=O)N1C1CCCCC1 2.08%
C=CCn1c(SCC(=O)Nc2ccc(NC(C)=O)cc2)nc2sc(C)c(C)c2c1=O -2.72%
O=C(NC1CCCCCC1)C1CCN(C(=O)c2ccc(Cl)cc2)CC1 0.152%
COc1cc(OC)cc(C(=O)N[C@H](C(=O)NNC(=O)c2ccc(Br)cc2)C(C)C)c1 -9.81%
Cc1cc(Nc2ccccc2)n(C(=O)c2ccc(N)cc2)n1 28.5%
CCOC(=O)c1cc(-c2ccccc2C)n(Cc2cc(C)no2)n1 0.367%
C=CCNC(=O)COc1coc(CN2CCN(Cc3ccccc3)CC2)cc1=O -3.07%
CC(=O)Oc1cccc(N2C(=O)C3CC=C(Cl)CC3C2=O)c1 (centres undefined) -19%
Cc1ccc(S(=O)(=O)N2CCN(C(=O)Cc3sc(C)nc3-c3ccc(F)cc3)CC2)c(C)c1 -12.2%
O=C(CN1CCCC1)N1CCN(c2ccccc2)CC1 23.5%
COc1cc(/C=N/Nc2nc3ccccc3s2)ccc1O 46.3%
O=C(Cc1ccc(S(=O)(=O)N2CCOCC2)s1)N1CCN(c2ccc(C(F)(F)F)cc2[N+](=O)[O-])CC1 -1.8%
CC1CC1C(=O)OCC(=O)Nc1cccc(F)c1 (centres undefined) -3.36%
COc1ccc(C(c2nnnn2Cc2cccs2)N2CCN(c3ccccc3)CC2)cc1OC (centres undefined) 8.5%
COc1ccc(C)cc1NC(=O)CSc1cccc[n+]1[O-] -22.2%
CN(C)C(CNC(=O)CCCOc1ccccc1)c1ccco1 (centres undefined) 3.18%
O=C(NN1CCOCC1)c1cccc(F)c1 -5.96%
COc1ccc(S(=O)(=O)Nc2c(C)n(C)n(-c3ccccc3)c2=O)cc1 -9.38%
CCCn1c(CCNc2nc(-c3ccc(OC)cc3)cs2)nc2ccccc21 12.7%
CC1CCCCC12NC(=O)N(CC(=O)OCc1c(F)cccc1Cl)C2=O (centres undefined) 25.1%
CCOC(=O)[C@H]1[C@H]2COc3ccc(C)cc3[C@@H]2N2C(=O)CN(Cc3ccc(F)cc3)C(=O)[C@@]12C -13.6%
COc1ccc(C(=NN)c2ccc(OC)cc2)cc1 0.931%
Cc1cc(=O)[nH]c(N/N=C/c2c(C)nn(-c3ccccc3Cl)c2Cl)n1 24.5%
Cc1ccccc1CSCC(=O)NC(=O)NC(C)(C)C -23.2%
CC(C)NC(=O)Nc1cccc2c1O[C@@H](CN(C)S(=O)(=O)c1ccc(F)cc1)[C@@H](C)CN([C@H](C)CO)C2=O -3.22%
COc1cc2c(cc1OC)C(C(=O)Nc1cc(C)c(OC)c(C)c1)CC(=O)N2 (centres undefined) -6.22%
COc1ccc2[nH]c(=S)cc(C)c2c1 -27.6%
CC(Sc1nn(-c2ccc(Cl)cc2)c(=S)s1)C(=O)NCC1CCCO1 (centres undefined) -12.1%
O=C(CCCCO)c1ccc(O)c(Cl)c1 7.83%
Cc1nc(-c2ccc(Cl)cc2)sc1C1(C)CC(c2ccc(Br)cc2)=NO1 (centres undefined) -3.38%
Cc1c(C(C)CCCO)oc(=O)c2c1Oc1c(C)c(C(C)C[C@@H](C)O)oc(=O)c1C2 (some centres undefined) -3.12%
COc1ccc(CN2CCN(C(=O)c3cc(C4CC4)nn3-c3ccccc3)CC2)cc1F -3.02%
COc1cc(C(=O)NCc2ccncc2)cc(Br)c1OCc1ccccc1 -6.06%
CCOc1ccc2ccccc2c1/C=N/NC(=O)c1c(C)cc(C)[nH]c1=O -4.32%
CCOc1ccc(C(=O)Nc2cc(Cl)ccc2-n2cncn2)cc1OC -4.75%
Cc1cc(NC(=O)C(C)SCC(=O)Nc2ccccc2N2CCCCC2)no1 (centres undefined) 2.47%
Cc1cccc(C(=O)N2CCC(c3nc4ccccc4s3)CC2)c1 -11.6%
Cc1nc2ccc(NC(=O)c3cccc(S(=O)(=O)N4CCOCC4)c3)cc2s1 -4.99%
COc1cc(C(=O)N(C)Cc2cccc(OC)c2OC)ccc1OCC(=O)Nc1cccc(C(F)(F)F)c1 -114%
